Laboratory results taken from PubChem BioAssay AID1851 (National Center for Advancing Translational Sciences (NCATS), 2009).
Hit rate of the full screen: of about 16,000 compounds, about 5,100 (32%) were called active. Inconclusive results (about 25%) are left out. Calls come from the whole dose curve; as a rule, active = well fitted curve in the direction sought with a large enough effect; inconclusive = small, poorly fitted or top-dose-only effect, or effect the other way; inactive = no such curve, though single readings can be large or run the other way. Some of the results follow.

target: Cytochrome P450 3A4 (Homo sapiens) (UniProt P08684); test: Cytochrome panel assay with activity outcomes; settings: recombinant CYP, pro-luciferin dealkylation, luminescence, p450-cyp3a4; series mostly up to 57.1 µM
% is set by controls: 0 for no effect and ±100 for the full control effect.

Sequence of Cytochrome P450 3A4 (Homo sapiens) (P08684 whole entry, looked up): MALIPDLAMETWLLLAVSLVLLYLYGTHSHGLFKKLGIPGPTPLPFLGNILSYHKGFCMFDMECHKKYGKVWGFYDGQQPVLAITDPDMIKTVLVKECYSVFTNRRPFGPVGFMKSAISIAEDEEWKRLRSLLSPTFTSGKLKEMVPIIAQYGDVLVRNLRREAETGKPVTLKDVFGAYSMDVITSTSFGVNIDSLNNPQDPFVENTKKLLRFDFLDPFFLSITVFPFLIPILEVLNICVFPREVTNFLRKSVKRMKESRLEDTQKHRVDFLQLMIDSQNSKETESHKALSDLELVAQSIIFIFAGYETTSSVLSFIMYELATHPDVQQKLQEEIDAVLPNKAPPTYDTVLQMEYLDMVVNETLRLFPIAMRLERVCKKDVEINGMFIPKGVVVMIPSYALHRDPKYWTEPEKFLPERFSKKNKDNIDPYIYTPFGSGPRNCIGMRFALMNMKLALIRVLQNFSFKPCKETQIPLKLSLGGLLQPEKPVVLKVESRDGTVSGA

Row | SMILES | AC50 | activity, negative = inhibition
1 | Cn1c(=O)c2c(ncn2C[C@@H](O)CO)n(C)c1=O | – | -3.39% [at 25.6 µM] (inactive)
2 | COCCn1c(=O)c(-c2ccc(F)cc2)nc2cnc(N3CCOCC3)nc21 | inactive | –
3 | N#Cc1cccc(-c2cncnc2NCc2cccnc2)c1 | 1.26 µM (active) | –
4 | CC(C)NC(=O)N1CC[C@@]2(CCCN(S(C)(=O)=O)C2)C1 | inactive | –
5 | CCOC(=O)CCN1C(=O)[C@H]2[C@H]3[C@H](O)[C@H](O)C/C(=N/OC/C=C(\C)CCC=C(C)C)[C@@H]3CC[C@@H]2C1=O | – | -25.9% [at 11.4 µM] (inactive)
6 | Cc1ccccc1C(=O)N/N=C/c1ccncc1 | 7.08 µM (active) | –
7 | c1ccc(-c2csc3ncn4cnnc4c23)cc1 | inactive | –
8 | Cc1cccc(CNc2ncnc3ccc(-c4cccnc4)cc23)c1 | 1 µM (active) | –
9 | C[N+](C)(C)CCOC(N)=O | inactive | –
10 | CCn1cc(C(=O)N/N=C(/C)c2ccc(F)cc2)c(=O)c2cc(F)c(N3CCCC3)cc21 | inactive | –
11 | Cc1ccc(S(=O)(=O)NCC(=O)N(CC(=O)NCc2ccco2)Cc2cccs2)cc1 | 4.47 µM (active) | –
12 | COC(=O)N1CCC2(CCCN(C(=O)Nc3ccccc3)C2)CC1 | inactive | –
13 | Cc1ccc(Cc2cnc(NC(=O)c3cccs3)s2)cc1 | 7.94 µM (active) | –
14 | CCON=C1C(C)(C)C(C)(C)C(C)(C)C1(C)C | – | -9.31% [at 11.4 µM] (inactive)
15 | CCCCNS(=O)(=O)c1ccc(OC)c(Cl)c1Cl | 11.2 µM (active) | –
16 | COc1ccc(CNc2ccnc(-c3ccccc3OC)n2)c(OC)c1 | 6.31 µM (active) | –
17 | O=c1c(-c2ccc(F)cc2)nc2cncnc2n1C1CC1 | inactive | –
18 | Cc1cccc(NC(=O)C2CCN(S(=O)(=O)c3cccc4nsnc34)CC2)n1 | inactive | –
19 | Cc1cc(Nc2ccccc2)nc(N)n1 | inactive | –
20 | O=C1NCCN1Cc1cccc(Cl)c1 | inactive | –
21 | COCCn1c(=O)c(-c2cn(C)c3ccccc23)nc2cnc(Oc3cccc(Cl)c3)nc21 | inactive | –
22 | COc1cccc(N(CC(=O)Nc2cccc(C(C)=O)c2)S(C)(=O)=O)c1 | 11.2 µM (active) | –
23 | CN(C)c1ccc(-c2nc(N(C)C)c3ccccc3n2)cc1 | 12.6 µM (active) | –
24 | Nc1ccc(N(S(=O)(=O)c2ccccc2)S(=O)(=O)c2ccccc2)c(Cl)c1 | 0.0316 µM (active) | –

Row | SMILES | AC50 | activity, negative = inhibition
25 | O=C(c1cnccn1)N1CCC2(CCCN(c3ncccn3)C2)CC1 | inactive | –
26 | COc1ccc(C(=O)NCS(=O)(=O)c2ccc(C)cc2)cc1 | 14.1 µM (active) | –
27 | Cc1noc(C)c1C(=O)N1CCC2(CCCN(C(=O)NC(C)C)C2)CC1 | inactive | –
28 | COc1cc(CNCc2cccs2)cc(Br)c1OC | 7.08 µM (active) | –
29 | O=C1[C@H]2[C@H]3[C@H](O)[C@H](O)C/C(=N/OCc4ccccc4)[C@H]3CC[C@@H]2C(=O)N1Cc1ccc2c(c1)OCO2 | 1 µM (active) | –
30 | [O-][N+](CCO)(CCO)c1ncnc2nc[nH]c12 | – | -0.379% [at 11.4 µM] (inactive)
31 | COc1ccc(-c2cc(=O)c3c(O)cc(O)cc3o2)cc1 | 2.51 µM (active) | –
32 | CN1CCC(=NNC(=O)CSCc2ccccc2)CC1 | 17.8 µM (active) | –
33 | CCn1c(SCC(=O)c2ccc3ccccc3c2)nnc1-c1cccs1 | 3.98 µM (active) | –
34 | COc1cccc(Cn2c(=O)cnc3cnc(OCc4ccccc4)nc32)c1 | 12.6 µM (active) | –
35 | O=C(c1cccc(F)c1)N1CCC2(CCCN(Cc3ccccc3)C2)CC1 | inactive | –
36 | CC(=O)c1sc(N)c(C(=O)OC(C)C)c1C | inactive | –
37 | COCC(=O)N1CCC2(CC1)CCN(C(=O)Nc1ccc(OC)cc1)CC2 | inactive | –
38 | CS(=O)(=O)N1CCC[C@@]2(CCN(c3ccccc3)C2)C1 | 12.6 µM (active) | –
39 | O[C@@H](c1cc(C(F)(F)F)nc2c(Cl)cc(Cl)cc12)[C@@H]1CCCCN1 | – | -21% [at 11.4 µM] (inactive)
40 | Cc1cc(N2CCN(C)CC2)nc2ccc(NC(=O)CCC(=O)NCc3ccco3)cc12 | 15.8 µM (active) | –
41 | CCOc1ccccc1/C=C(\C#N)C(N)=O | – | -4.52% [at 11.4 µM] (inactive)
42 | NCC[C@H](O)C(=O)N[C@H]1C[C@@H](N)[C@@H](O[C@H]2O[C@@H](CN)[C@@H](O)[C@@H](O)[C@@H]2O)[C@@H](O)[C@@H]1O[C@H]1O[C@@H](CO)[C@@H](O)[C@@H](N)[C@@H]1O | inactive | –
43 | CCCc1nnc(SCC(=O)N2CCCCC2)n1CC1CCCO1 (stereo unspecified) | 15.8 µM (active) | –
44 | COC(=O)[C@@]1(Cc2ccc(F)cc2)[C@H]2c3cc(C(=O)N4CCCC4)n(Cc4ccccc4)c3C[C@H]2CN1C(=O)c1ccccc1 | 1 µM (active) | –
45 | COc1ccccc1-c1nc(NCc2cccs2)c2ccccc2n1 | 12.6 µM (active) | –
46 | COC(=O)c1cccc(NC(=O)/C=C/c2cccc([N+](=O)[O-])c2)c1 | 10 µM (active) | –
47 | COc1ccc(-n2c(CNc3ccc(C)cc3)nnc2SCC(=O)Nc2nc(-c3ccccc3)cs2)cc1 | 3.16 µM (active) | –
48 | Clc1ccc(COc2ccccn2)cc1Cl | – | -7.19% [at 2.29 µM] (inactive)

Row | SMILES | AC50 | activity, negative = inhibition
49 | O=C(CN1C(=O)C2C3C=CC(C3)C2C1=O)Nc1ccc2c(c1)OCCO2 (stereo unspecified) | 25.1 µM (active) | –
50 | CC(=C/c1ccccc1)/C=N/n1cnnc1 | 12.6 µM (active) | –
51 | O=C(CCCCn1c(=O)c2ccccc2n(CC(=O)NC2CCCC2)c1=O)NC1CCCC1 | 5.01 µM (active) | –
52 | O=C(O)Cc1cc(I)c(Oc2ccc(O)c(I)c2)c(I)c1 | – | -23.6% [at 25.6 µM] (inactive)
53 | O=C(COc1cccc2ccccc12)N1c2ccccc2CCc2ccccc21 | 7.94 µM (active) | –
54 | O=C(c1cnccn1)N1CCC2(CC1)CN(Cc1nccs1)C2 | inactive | –
55 | O=C(Oc1ccccc1)N1CCC[C@@]2(CCN(c3ccncc3)C2)C1 | 12.6 µM (active) | –
56 | Nc1ccccc1N=Nc1c(S(=O)(=O)O)cc2cc(S(=O)(=O)O)cc(O)c2c1O | – | -15.9% [at 11.4 µM] (inactive)
57 | O=C(NCC(=O)N(c1ccccc1)C(C(=O)NC1CCCC1)c1cccnc1)c1cccs1 (stereo unspecified) | 2 µM (active) | –
58 | CCOc1ccc(C(Nc2ccc(C)cc2)P2(=O)OCC(C)(C)CO2)cc1 (stereo unspecified) | 3.98 µM (active) | –
59 | C[n+]1cccc(CNC(=O)/C=N/O)c1 | inactive | –
60 | COc1ccc(C(=O)N2CCC3(CCCN(Cc4ccncc4)C3)CC2)cc1 | 7.94 µM (active) | –
61 | Cc1ccc(-n2[nH]c(=O)c3cccnc32)cc1 | inactive | –
62 | CCNC(=O)COC(=O)c1cc(=O)[nH]c2ccccc12 | inactive | –
63 | COc1cccc(-c2cncnc2-n2ccnc2)c1 | 0.316 µM (active) | –
64 | C=CCn1c(=O)c(C(=O)NCCN(CC)CC)c(O)c2ccccc21 | inactive | –
65 | COC(=O)c1ccccc1NC(=O)c1cc2nc(C3CC3)cc(C(F)(F)F)n2n1 | inactive | –
66 | Cc1cc(Cl)ccc1Oc1ncc(-c2ccc(Cl)cc2)cn1 | 7.08 µM (active) | –
67 | CC(=O)OC1CCC(OC(C)=O)c2c1n([O-])c(C)c(C)[n+]2=O (stereo unspecified) | inactive | –
68 | Cc1nnc(SCC(=O)N2CC(=O)Nc3ccccc32)n1Cc1ccccc1 | 7.94 µM (active) | –
69 | c1ccc(-c2ccc3c(c2)c2c4n3CCN=C4CCC2)cc1 | inactive | –
70 | COc1ccc(C(=O)c2ccccc2)c(O)c1 | inactive | –
71 | CCCc1cc(=O)oc2cc(OCc3nn[nH]n3)ccc12 | – | -17.2% [at 2.29 µM] (inactive)
72 | CC1CC/C(=C\c2ccc3c(c2)OCO3)C(=O)/C1=C/c1ccc2c(c1)OCO2 (stereo unspecified) | 1.58 µM (active) | –

Row | SMILES | AC50 | activity, negative = inhibition
73 | c1ccc(-c2nnc(SCCC3OCCCO3)o2)cc1 | inactive | –
74 | Cc1nn(C)cc1CNC(=O)CCC(=O)O | inactive | –
75 | CCC/C=C(\CCC)C(NC(=O)c1cccs1)c1ccc(C(F)(F)F)cc1 (stereo unspecified) | 2.51 µM (active) | –
76 | CCOC(=O)c1ccc(N/C(=N\S(=O)(=O)c2ccccc2C)c2ccccc2)cc1 | 2 µM (active) | –
77 | Cc1ccc(/C=C2\SC(=S)N(CCCC(=O)Nc3ccccn3)C2=O)cc1 | – | -14.5% [at 2.29 µM] (inactive)
78 | CC[N+](C)(C)c1cccc(O)c1 | inactive | –
79 | CN1C(=O)c2ccccc2C(C(=O)O)C1c1cn(C)c2ccccc12 (stereo unspecified) | – | 7.7% [at 2.29 µM] (inactive)
80 | Nc1nc(SCC(=O)Nc2ccccc2Sc2ccc(Cl)cc2)n[nH]1 | 0.708 µM (active) | –
81 | Cc1cc(=O)c2cc(Cl)ccc2[nH]1 | inactive | –
82 | COc1ccc(N(CC(=O)NCc2cccc(OC)c2)S(=O)(=O)c2c(C)noc2C)cc1 | 1.78 µM (active) | –
83 | Cc1cc2nc(CCN(C(=S)NCC(C)C)C3CCCC3)[nH]c2cc1C | 17.8 µM (active) | –
84 | COCCNc1ncnc2ccc(-c3ccc(C(=O)N(C)C)cc3)cc12 | 15.8 µM (active) | –
85 | CCCS(=O)(=O)N1CCCC(C(=O)NCCN(C)Cc2ccccc2)C1 (stereo unspecified) | – | 12.8% [at 2.29 µM] (inactive)
86 | O=C(NC(=S)Nc1cccc(Cl)c1N1CCCC1)c1ccc(-c2cccc([N+](=O)[O-])c2)o1 | 4.47 µM (active) | –
87 | CCC[C@H]1C(=O)N2C(N(C)C)=Nc3ccc(C)cc3N2C1=O | inactive | –
88 | COC(=O)CSC(C(=O)Nc1ccc(C)c(C)c1)c1ccccc1 (stereo unspecified) | 3.98 µM (active) | –
89 | CCc1cccc2c(C=C(C#N)C#N)cn(CC(=O)N3CCCC3)c12 | inactive | –
90 | Cc1onc(-c2ccccc2)c1C(=O)NCCc1c[nH]c2ccccc12 | 8.91 µM (active) | –
91 | Cc1nc2cnc(N(C)C)nc2n(C2CC2)c1=O | inactive | –
92 | CN1/C(=C\C(=O)COC(=O)Cn2nnc(-c3ccccc3)n2)C(C)(C)c2ccccc21 | 14.1 µM (active) | –
93 | Cc1cc(CNC(=O)[C@@H]2C[C@H]2[C@@H](NP(=O)(c2ccccc2)c2ccccc2)c2ccccc2)nn1C | 0.398 µM (active) | –
94 | CN[C@@H]1[C@H](O[C@@H]2O[C@H](CO)[C@@H](N)[C@H](O)[C@@H]2O)O[C@H]2C[C@@H](N)[C@@H](O[C@H]3[C@@H](O)[C@H](O)[C@H](N)C[C@@H]3N)O[C@H]2[C@H]1O | – | -2.1% [at 25.6 µM] (inactive)
95 | COc1ccc(CNC(=O)c2csc(Cc3ccc(Cl)cc3)n2)cc1 | 3.55 µM (active) | –
96 | O=C1c2ccccc2C(=O)N1CCSC(=S)N1CCOCC1 | inactive | –
